The nature of assay [1]: Quantitative High-Throughput drug screen in 47 multiple myeloma cell lines against the NCATS MIPE library collection: LP1_DSMZ cell viability assay (AID 1918982). Note: nearly all actives have a fitted effect of over 35% in size. In a few lines: (§1)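 500 cells/well per myeloma line exposed to pinned MIPE 4.0 compounds for 48 h at 37 °C, 5% CO2. Viability read as ATP by CellTiter-Glo luminescence, normalised to DMSO-only (100%) and media-only (0%) wells.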

Assay [2] is described as follows: Quantitative High-Throughput drug screen in 47 multiple myeloma cell lines against the NCATS MIPE library collection: KMS28PE_JCRB cell viability assay (AID 1918983). Note: nearly all actives have a fitted effect of over 35% in size. In a few lines: as §1
The nature of assay [3]: Quantitative High-Throughput drug screen in 47 multiple myeloma cell lines against the NCATS MIPE library collection: OCIMY5_PLB cell viability assay (AID 1918988). Note: nearly all actives have a fitted effect of over 65% in size. The method, boiled down: as §1
The nature of assay [4]: Quantitative High-Throughput drug screen in 47 multiple myeloma cell lines against the NCATS MIPE library collection: OPM1_PLB cell viability assay (AID 1918989). Note: nearly all actives have a fitted effect of over 40% in size. In a few lines:
as §1

Assay [5] in a line: Quantitative High-Throughput drug screen in 47 multiple myeloma cell lines against the NCATS MIPE library collection: SKMM1_PLB cell viability assay (AID 1919863). Note: nearly all actives have a fitted effect of over 35% in size. As to conditions: SKMM1 myeloma viability, CellTiter-Glo ATP, 48 h; viability: hits give low values. In a few lines:
as §1
A general note: ATP-based viability assays read luminescence as a measure of living cells.

Assay [6] is described as follows: Quantitative High-Throughput drug screen in 47 multiple myeloma cell lines against the NCATS MIPE library collection: U266_ATCC cell viability assay (AID 1919864). Note: nearly all actives have a fitted effect of over 35% in size. The method, boiled down:
as §1

The nature of assay [7]: Quantitative High-Throughput drug screen in 47 multiple myeloma cell lines against the NCATS MIPE library collection: XG6_PLB cell viability assay (AID 1919865). Note: nearly all actives have a fitted effect of over 40% in size. In a few lines:
as §1

A short description of assay [8]: Quantitative High-Throughput drug screen in 47 multiple myeloma cell lines against the NCATS MIPE library collection: KMS34_JCRB cell viability assay (AID 1918985). Note: nearly all actives have a fitted effect of over 40% in size. The method, boiled down:
as §1

Assay [9] can be described thus: Quantitative High-Throughput drug screen in 47 multiple myeloma cell lines against the NCATS MIPE library collection: OCIMY7_PLB cell viability assay (AID 1918987). Note: nearly all actives have a fitted effect of over 65% in size. Particulars: OCI-MY7 myeloma viability, CellTiter-Glo ATP, 48 h; viability (% of DMSO): at 45.8 µM (top of the series). The method, boiled down:
as §1

Inconclusive results are not listed. Values without a mark were called inactive. The source made the active and inactive calls. Calls come from the whole dose curve; as a rule, active = well fitted cell-killing curve with a large enough effect; inconclusive = small, poorly fitted or top-dose-only effect, or effect the other way; inactive = no such curve, though single readings can be large or run the other way.
Potency is the fitted concentration of half-maximal effect.

For orientation: viability means a read-out of living cells in per cent, often relative to untreated cells. For `CC[C@H](CC[C@@H](C)[C@H]1CC[C@H]2[C@@H]3CC=C4C[C@@H](O)CC[C@]4(C)[C@@H]3CC[C@]12C)C(C)C`, the Potency entry in assay [1], in assay [2], in [3], in assay [4], in [6] and in assay [7] was “inactive” each time. Further, in assay [5], the viability was 106%.

As for `C[C@@H]1[C@H](C)CC[C@]2(C(=O)O)CC[C@]3(C)C(=CC[C@@H]4[C@@]5(C)C[C@@H](O)[C@H](O)[C@@](C)(CO)[C@H]5CC[C@]43C)[C@@H]12`, the Potency result in assay [1], in assay [2], in assay [8], in [3], in assay [4] and in [7] was “inactive” in each case.

Regarding `CCOC(=O)C=C[C@H](C[C@@H]1CCNC1=O)NC(=O)[C@@H](CC(=O)[C@@H](NC(=O)c1cc(C)on1)C(C)C)Cc1ccc(F)cc1`, the Potency entry in assay [1], in assay [2], in assay [8] and in assay [3] was “inactive” each time. Also, the viability in assay [5] is 138%.

On to `O=C(C[C@@H]1CC=CCCC(=O)O[C@H](c2ccccc2)CNC1=O)NCc1ccc(Cl)cc1`, for which the Potency result in assay [1], in assay [2], in assay [8] and in assay [4] was “inactive” each time. Also, in [7], the Potency was 6620 nM (active).

Regarding `CON=C(C(=O)N[C@@H]1C(=O)N2C(C(=O)O)=C(CSC(=O)c3ccco3)CS[C@H]12)c1csc(N)n1`, the Potency entry in assay [1], in assay [2], in assay [9] and in assay [4] was “inactive” each time. For the same compound, in assay [5], the viability was 134%.

As for `O=C1c2cccc(O)c2C(=O)c2c(O)cc(CO)cc21`, the results for the Potency in [1] and in assay [2] were 16600 nM (active) and 5900 nM (active), respectively. Moreover, the Potency entry in assay [9] and in assay [4] was “inactive” in each case.

For the compound `Cn1cc(-c2ccc3ncc(Cc4ccc5ncccc5c4)n3n2)cn1`, the Potency entry in [1], in [2], in assay [8] and in assay [4] was “inactive” in each case. In assay [5], the Potency was 2090 nM (active).

Regarding `FC(F)c1nc2ccccc2n1-c1nc(N2CCOCC2)nc(N2CCOCC2)n1`, the Potency was 20.9 nM (active) in assay [1]; 418 nM (active) in assay [2]; 372 nM (active) in assay [9]; 1320 nM (active) in assay [3]; 469 nM (active) in assay [4]; 1480 nM (active) in assay [5].

With `O=C(O)CCCCCC(=O)NN=C1CCCC1`, the Potency result in [1], in assay [2], in assay [4] and in assay [6] was “inactive” each time. Moreover, the viability in [5] was 119%.

In the case of `C=C1C(=CC=C2CCC[C@]3(C)[C@@H]([C@H](C)CCCC(C)(C)O)CC[C@@H]23)C[C@@H](O)C[C@@H]1O`, the Potency in [1] is 20900 nM (active); in assay [2] it was 33200 nM (active); in [9] it was 6620 nM (active); in [3], 3320 nM (active); in assay [4], 5260 nM (active); in assay [6], 4180 nM (active).

On to `O=C(O)C(=O)Nc1cccc(C2=NN=N[N]2)c1`, for which the Potency entry in assay [1], in assay [2], in [8], in assay [3], in assay [4] and in [7] was “inactive” each time. Also, in assay [5], the viability was 129%.

Consider `Cc1ccccc1C(=O)Nc1ccc(C(=O)N2CCCC(O)c3cc(Cl)ccc32)c(C)c1` (stereo unspecified), for which the Potency in assay [1] is 18700 nM (active). Also, the Potency entry in [2], in [4] and in [6] was “inactive” in each case. The viability in assay [5] is 139%.

As for `CCCNS(=O)(=O)Nc1ncnc(OCCOc2ncc(Br)cn2)c1-c1ccc(Br)cc1`, the Potency entry in [1], in [2], in [8], in assay [4], in assay [6] and in assay [7] was “inactive” throughout.

For `Cn1cnc2c(F)c(Nc3ccc(Br)cc3F)c(C(=O)NOCCO)cc21`, the Potency entry in assay [1], in assay [2], in assay [3], in assay [4] and in [6] was “inactive” throughout. Moreover, the viability in [5] was 115%. Besides, the Potency in assay [7] is 13.2 nM (active).

As for `Cc1cc(-c2nnc3n2CCCCC3)c(C)n1-c1ccccc1`, the Potency entry in [1], in assay [2], in assay [4] and in assay [6] was “inactive” in each case. Also, in assay [3], the Potency is 23500 nM (active).

Take `COC(=O)[C@@H]1CC2=CC(=O)CC[C@]2(C)[C@@]23O[C@@H]2C[C@@]2(C)[C@H](CC[C@@]24CCC(=O)O4)[C@@H]13`: the Potency result in [1], in assay [2], in assay [4], in assay [6] and in assay [7] was “inactive” in each case.

Regarding `COc1ccc(C(C)=O)c(O)c1`, the Potency entry in assay [1], in assay [2], in assay [8], in assay [3] and in assay [4] was “inactive” in each case. The Potency in assay [7] was 18700 nM (active).

For `O=C1NC(O)CCN1[C@@H]1O[C@H](CO)[C@H](O)[C@H]1O` (stereo partly specified), the Potency in [1] is 5900 nM (active). The Potency result in [2], in assay [4], in assay [6] and in [7] was “inactive” throughout. In addition, the viability in assay [5] is 122%.

For `CC1(C)O[C@@H]2C[C@H]3[C@@H]4CCC5=CC(=O)C=C[C@]5(C)[C@@H]4[C@@H](O)C[C@]3(C)[C@]2(C(=O)CO)O1`, the Potency was 16.6 nM (active) in assay [1], 118 nM (active) in assay [3] and 7430 nM (active) in assay [4]. Further, the Potency entry in assay [2], in [6] and in [7] was “inactive” throughout. The viability in assay [5] was 142%.

For `C[C@H]1C[C@H]2[C@@H]3CCC4=CC(=O)C=C[C@]4(C)[C@@H]3C(=O)C[C@]2(C)[C@@]1(O)C(=O)CO`, the Potency result in [1], in assay [2], in assay [3], in assay [4] and in assay [7] was “inactive” throughout.

With `CS(=O)(=O)N1CCc2c(-c3cnc(N)nc3)nc(N3CCOCC3)nc21`, the Potency is 33.2 nM (active) in assay [1]; 118 nM (active) in assay [2]; 833 nM (active) in [8]; 332 nM (active) in [3]; 332 nM (active) in assay [4]; 296 nM (active) in assay [6]. Besides, the Potency in assay [7] is 743 nM (active).

As for `C[C@@H](NCc1cc2ccccc2[nH]1)c1cccc2ccccc12`, the Potency result in assay [1], in assay [2], in assay [3], in assay [4] and in assay [7] was “inactive” each time. Also, in assay [5], the viability is 132%.
